Potency data for 26 compounds are collected here from PubChem BioAssay (NCATS).

Assay in all cases: Primary qHTS to identify gynecologic anti-cancer compounds using libraries of approved drugs and bioactive compounds (AID 1345084); further: nearly all actives have a fitted effect of over 55% in size
Background: Quantitative high-throughput screening tests each substance at several concentrations.

The test system of one assay is CASKI. Particulars: Gynecologic cancer cell panel viability, ATPlite luminescence, 48 h; series mostly up to 57.5 µM. The procedure, abridged: (§1)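 48 h compound exposure at 37 C, 5% CO2; five-point qHTS. ATPlite luminescence readout of cell ATP.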
Background: Cellular ATP, detected with luciferase, serves as a proxy for viable cell number.

The subject of the next assay is Es-2. Particulars: Gynecologic cancer cell panel viability, ATPlite luminescence, 48 h; series mostly up to 57.5 µM. The gist of the method: as §1
For another assay, the system named is HeLa. Conditions: Gynecologic cancer cell panel viability, ATPlite luminescence, 48 h; series mostly up to 57.5 µM. The procedure, abridged:
as §1

In the next assay the test system is Hek293T. Conditions: Gynecologic cancer cell panel viability, ATPlite luminescence, 48 h, control line for the selectivity index; series mostly up to 57.5 µM. The procedure, abridged: as §1
In another assay the test system is JEG-3. Particulars: Gynecologic cancer cell panel viability, ATPlite luminescence, 48 h; series mostly up to 57.5 µM. The procedure, abridged: as §1
In another assay the test system is OV90. Particulars: Gynecologic cancer cell panel viability, ATPlite luminescence, 48 h; series mostly up to 57.5 µM. The gist of the method:
as §1

In the next assay the test system is PA-1. Particulars: Gynecologic cancer cell panel viability, ATPlite luminescence, 48 h; series mostly up to 57.5 µM. The gist of the method: as §1
The next assay relates to SKOV3. Conditions: Gynecologic cancer cell panel viability, ATPlite luminescence, 48 h; series mostly up to 57.5 µM. The gist of the method: as §1
The test system of another assay is Tov-21-G. Conditions: Gynecologic cancer cell panel viability, ATPlite luminescence, 48 h; series mostly up to 57.5 µM. The procedure, abridged: as §1
The next assay concerns CAOV3. Particulars: Gynecologic cancer cell panel viability, ATPlite luminescence, 48 h; series mostly up to 57.5 µM. The procedure, abridged: as §1

Several values for one entry are separate records, joined by “and”; a condition that tells them apart may be missing. Equal entries are not always repeated. Results filed as inconclusive are left out. Activity calls are given as the source filed them. The call rests on the fitted dose curve; in most records, active means well fitted cell-killing curve with a large enough effect; inconclusive means small, poorly fitted or top-dose-only effect, or effect the other way; inactive means flat fitted curve, though single readings scatter.
Potency means the concentration at half of the fitted maximal effect.

Regarding `COc1ccc(C2CNC(=O)C2)cc1OC1CCCC1` (stereo not given), the Potency entry with CASKI, in the assay on Es-2, in the assay with HeLa, in the assay on Hek293T, in the assay on JEG-3 and in the assay on OV90 was “inactive” in each case. The Potency result in the assay on PA-1, with SKOV3 and with Tov-21-G was “inactive” throughout.

In the case of `O=C1c2c(O)ccc(O)c2C(=O)c2c(NCCNCCO)ccc(NCCNCCO)c21`, the Potency was 3.16 µM (active) in the assay with CAOV3; 2.82 µM (active) in the assay with CASKI; 15.8 µM (active) in the assay with HeLa; 10 µM (active) with Hek293T; 11.2 µM (active) in the assay with JEG-3; 28.2 µM (active) in the assay on OV90. In the assay on Tov-21-G, the Potency is 28.2 µM (active).

As to `CC[C@@]1(O)C(=O)OCc2c1cc1n(c2=O)Cc2cc3c(CN(C)C)c(O)ccc3nc2-1`, the Potency was 3.16 µM (active) with CAOV3; 1.26 µM (active) and 4.47 µM (active) in the assay with CASKI; 2 µM (active) in the assay on Es-2; 8.91 µM (active) with Hek293T; 447 nM (active) and 1.58 µM (active) with PA-1; 14.1 µM (active) in the assay on SKOV3. The Potency with Tov-21-G is 31.6 µM (active). The Potency result in the assay with HeLa was “inactive”.

On to `O=C(CCCN1CCC(O)(c2ccc(Cl)cc2)CC1)c1ccc(F)cc1`, for which the Potency entry in the assay on CASKI, in the assay with Es-2, with HeLa, in the assay with Hek293T and in the assay on JEG-3 was “inactive” each time.

For `O=c1c(-c2ccc(O)cc2)coc2cc(O)cc(O)c12`, the Potency entry in the assay on CAOV3, with Es-2, in the assay with Hek293T and in the assay with OV90 was “inactive” throughout. Besides, the Potency in the assay with Tov-21-G is 3.98 µM (active).

On to `O=C1Cc2cc(CCN3CCN(c4nsc5ccccc45)CC3)c(Cl)cc2N1`, for which the Potency result in the assay with CASKI, with Es-2, in the assay on HeLa, with Hek293T, in the assay with JEG-3 and with OV90 was “inactive” throughout. The Potency entry with PA-1, in the assay with SKOV3 and with Tov-21-G was “inactive” each time.

`Cn1ccc2cc3c(cc21)CCN3C(=O)Nc1cccnc1`: the Potency result in the assay on CASKI, in the assay on Es-2, in the assay with HeLa, in the assay with Hek293T, with JEG-3 and in the assay on OV90 was “inactive” in each case. Also, the Potency entry in the assay on PA-1, with SKOV3 and in the assay with Tov-21-G was “inactive” in each case.

`Cc1cc(C(C)(C)C)cc(C)c1CC1=NCCN1`: the Potency result in the assay on CAOV3, in the assay with CASKI, with JEG-3 and in the assay on Tov-21-G was “inactive” each time.

Turning to `CC1(C)O[C@H]2CC(=O)OC[C@]23[C@H]2CC[C@@]4(C)[C@H](c5ccoc5)OC(=O)[C@H]5O[C@]54[C@]2(C)C(=O)C[C@@H]13`, the Potency entry in the assay with CASKI, in the assay with Es-2, in the assay with HeLa, with Hek293T, in the assay on JEG-3 and with OV90 was “inactive” throughout. Also, the Potency entry in the assay on PA-1, in the assay with SKOV3 and in the assay with Tov-21-G was “inactive” in each case.

`NC12CC3CC(CC(C3)C1)C2`: the Potency result with CASKI, in the assay with Es-2, in the assay with HeLa, in the assay with Hek293T, in the assay on JEG-3 and with OV90 was “inactive” each time. Besides, the Potency entry in the assay with PA-1, in the assay on SKOV3 and in the assay with Tov-21-G was “inactive” throughout.

Turning to `COc1nc(C)nc(Cl)c1NC1=NCCN1`, the Potency entry with CASKI, in the assay on Es-2, with HeLa, with Hek293T, in the assay with JEG-3 and in the assay on OV90 was “inactive” throughout. Moreover, the Potency entry in the assay with PA-1, with SKOV3 and with Tov-21-G was “inactive” each time.

In the case of `CN(C)CCOC(c1ccccc1)c1ccccc1`, the Potency entry in the assay with CASKI, with Es-2, in the assay with HeLa, in the assay with Hek293T, in the assay with JEG-3 and with OV90 was “inactive” in each case. Further, the Potency result in the assay on PA-1, in the assay with SKOV3 and with Tov-21-G was “inactive” in each case.

In the case of `CC1COc2c(N3CCN(C)CC3)c(F)cc3c(=O)c(C(=O)O)cn1c23` (stereo not given), the Potency result in the assay on CASKI, in the assay on Es-2, in the assay on HeLa, in the assay on Hek293T, in the assay on JEG-3 and in the assay on OV90 was “inactive” throughout. The Potency entry with PA-1, with SKOV3 and in the assay with Tov-21-G was “inactive” each time.

As to `O=C(c1ccc(F)cc1)C1CCN(CCn2c(=O)[nH]c3ccccc3c2=O)CC1`, the Potency entry with CASKI, in the assay with Es-2, in the assay on HeLa, in the assay on Hek293T, in the assay with JEG-3 and with OV90 was “inactive” each time. Also, the Potency result in the assay with PA-1, in the assay with SKOV3 and with Tov-21-G was “inactive” throughout.

Turning to `COc1ccccc1OCCNCC(O)COc1cccc2[nH]c3ccccc3c12` (stereo not given), the Potency result with CAOV3, with Es-2, with HeLa, with PA-1, with SKOV3 and in the assay with Tov-21-G was “inactive” throughout.

For the compound `COC(=O)Nc1nc2ccc(C(=O)c3cccs3)cc2[nH]1`, the Potency entry in the assay on CAOV3 is “inactive”. In addition, the Potency with Es-2 is 0.282 µM (active); in the assay with HeLa, 0.158 µM (active); in the assay with JEG-3 it was 0.355 µM (active); in the assay on OV90, 7.08 µM (active); with PA-1, 224 nM (active).

`CC12CC3CC(C)(C1)CC(N)(C3)C2`: the Potency result in the assay with CASKI, in the assay with Es-2, in the assay on HeLa, in the assay on Hek293T, in the assay on JEG-3 and in the assay on OV90 was “inactive” in each case. For the same compound, the Potency result in the assay on PA-1, with SKOV3 and in the assay with Tov-21-G was “inactive” throughout.

`CCOC(=O)C(C)(C)Oc1ccc(Cl)cc1`: the Potency entry in the assay on CASKI, in the assay on Es-2, in the assay on HeLa, with Hek293T, in the assay on JEG-3 and in the assay on OV90 was “inactive” throughout. Also, the Potency entry in the assay with PA-1, with SKOV3 and in the assay with Tov-21-G was “inactive” each time.

Regarding `O=C1N(c2ccccc2)c2ccccc2C1(Cc1ccncc1)Cc1ccncc1`, the Potency entry in the assay with CAOV3, in the assay with HeLa, with Hek293T, with JEG-3, with OV90 and in the assay with PA-1 was “inactive” in each case. For the same compound, the Potency result with SKOV3 and in the assay with Tov-21-G was “inactive” in each case. Moreover, in the assay on Es-2, the Potency was 1 µM (active).

In the case of `CC(=O)OCC(CCn1cnc2cnc(N)nc21)COC(C)=O`, the Potency entry in the assay on CASKI, in the assay with Es-2, with HeLa, in the assay on Hek293T, in the assay with JEG-3 and with OV90 was “inactive” throughout. For the same compound, the Potency result with PA-1, with SKOV3 and with Tov-21-G was “inactive” throughout.

In the case of `O=C(Nc1ccc([N+](=O)[O-])cc1Cl)c1cc(Cl)ccc1O`, the Potency in the assay with CASKI is 6.31 µM (active); in the assay on Es-2, 2.51 µM (active); with HeLa, 1.26 µM (active); in the assay on Hek293T, 1.78 µM (active); in the assay with JEG-3, 2.82 µM (active); in the assay on PA-1 it was 2000 nM (active). For the same compound, the Potency in the assay on SKOV3 is 3.98 µM (active); in the assay on Tov-21-G, 3.55 µM (active). The Potency result in the assay on OV90 was “inactive”.

Consider `CS(=O)(=O)CCNCc1ccc(-c2ccc3ncnc(Nc4ccc(OCc5cccc(F)c5)c(Cl)c4)c3c2)o1`, for which the Potency result in the assay with CASKI, in the assay with Es-2, in the assay with HeLa, with Hek293T, with JEG-3 and in the assay on OV90 was “inactive” throughout. Further, the Potency result in the assay on PA-1, in the assay with SKOV3 and in the assay on Tov-21-G was “inactive” in each case.

For `CN1C(C(=O)Nc2ccccn2)=C(O)c2ccccc2S1(=O)=O`, the Potency entry in the assay with CASKI, in the assay on Es-2, with HeLa, with Hek293T, in the assay on JEG-3 and in the assay on OV90 was “inactive” throughout. In addition, the Potency entry in the assay with PA-1 and in the assay with Tov-21-G was “inactive” each time.

In the case of `NC(CO)C(=O)NNCc1ccc(O)c(O)c1O` (stereo not given), the Potency entry with CASKI, in the assay with Es-2, with HeLa, with Hek293T, with JEG-3 and in the assay on OV90 was “inactive” in each case. Also, in the assay on Tov-21-G, the Potency entry is “inactive”.

As to `CCCCc1oc2ccccc2c1C(=O)c1cc(I)c(OCCN(CC)CC)c(I)c1`, the Potency entry with CASKI, with Es-2, in the assay with HeLa, in the assay on Hek293T, in the assay on JEG-3 and in the assay with OV90 was “inactive” throughout. In addition, the Potency result with PA-1 and in the assay with Tov-21-G was “inactive” in each case.

As to `Fc1ccc([C@@H]2CCNC[C@H]2COc2ccc3c(c2)OCO3)cc1`, the Potency entry in the assay on CASKI, in the assay with HeLa, with Hek293T, in the assay with JEG-3, with PA-1 and with Tov-21-G was “inactive” each time.
